{"source": "PubChem BioAssay (Tox21)", "note": "Results filed as inconclusive are left out. Where a call stands in place of a potency, no number is given. Activity calls are given as the source filed them. Calls come from the whole dose curve. Potency is the fitted concentration of half-maximal effect."}
{"molecular_target": "Peroxisome proliferator-activated receptor gamma (Homo sapiens) (UniProt P37231)", "sequence (P37231 whole entry, looked up)": "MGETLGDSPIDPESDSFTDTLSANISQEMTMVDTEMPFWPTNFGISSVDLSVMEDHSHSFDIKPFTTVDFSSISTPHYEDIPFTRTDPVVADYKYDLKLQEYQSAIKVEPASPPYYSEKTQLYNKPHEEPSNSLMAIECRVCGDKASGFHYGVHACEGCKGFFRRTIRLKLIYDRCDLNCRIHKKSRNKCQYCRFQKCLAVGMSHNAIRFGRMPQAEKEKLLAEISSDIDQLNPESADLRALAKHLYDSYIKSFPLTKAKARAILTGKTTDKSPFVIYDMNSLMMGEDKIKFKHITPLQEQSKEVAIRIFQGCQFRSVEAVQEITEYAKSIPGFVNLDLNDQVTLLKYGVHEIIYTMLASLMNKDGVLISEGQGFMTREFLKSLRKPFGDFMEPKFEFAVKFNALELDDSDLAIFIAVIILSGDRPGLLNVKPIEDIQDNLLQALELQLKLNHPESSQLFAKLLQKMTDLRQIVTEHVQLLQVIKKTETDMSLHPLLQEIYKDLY", "experiment": "qHTS assay to identify small molecule antagonists of the peroxisome proliferator-activated receptor gamma (PPARg) signaling pathway (AID 743191); note: nearly all actives have a fitted effect of over 30% in size", "conditions": "HEK293H PPARg-UAS-bla, beta-lactamase ratio, antagonist, 17 h; series mostly up to 62.6 µM", "description": "U.S. Tox21 Program National Center for Advancing Translational Sciences [NCATS] NIH Chemical Genomics Center [NCGC] U.S. Environmental Protection Agency [EPA] National Institutes of Environmental Health Sciences [NIEHS] National Toxicology Program [NTP] U.S. Food and Drug Administration [FDA] Tox21 Assay Overview: The peroxisome proliferator-activated receptors (PPARs) are lipid-activated transcription factors of the nuclear receptor superfamily with three distinct subtypes namely PPAR alpha, PPAR delta (also called PPAR beta) and PPAR gamma (PPARg). All these subtypes heterodimerize with Retinoid X receptor (RXR) and these heterodimers regulate transcription of various genes. PPAR-gamma receptor (glitazone receptor) is involved in the regulation of glucose and lipid metabolism. To identify the compounds that inhibit PPAR-gamma signaling, GeneBLAzer PPAR gamma UAS-bla HEK293H cell line (Invitrogen, Carlsbad, CA, USA) containing a beta-lactamase reporter gene under control of an Upstream Activator Sequence (UAS) was used to screen the Tox21 compound library.\nTox21 Assay Protocol Summary: PPARg-bla cells were dispensed at 3000 cells/6uL/well in 1536-well black wall/clear bottom plates using a Multidrop Combi (Thermo Fisher Scientific, Waltham, MA) dispenser. After the assay plates were incubated at 37C and 5% CO2 for 5 h, 23 nL of compounds dissolved in DMSO, positive controls or DMSO only was transferred to the assay plate by a Pintool station (Kalypsys, San Diego, CA). The assay plates were incubated at 37C for 17 h. After 1 uL of LiveBLAzerTM B/G FRET substrate was added using a Bioraptr Flying Reagent Dispenser (FRD) workstation (Beckman Coulter, Indianapolis, IN, USA), the plates were incubated at room temperature for 1 h, and fluorescence intensity was measured by an Envision plate reader (PerkinElmer, Shelton, CT)."}
{"smiles": "CCOC(=O)[C@H](CCc1ccccc1)N[C@@H](C)C(=O)N(CC(=O)O)C1Cc2ccccc2C1", "Potency": "inactive"}
{"smiles": "C(=C\\c1ccccc1)/c1ccccc1", "Potency": "inactive"}
{"smiles": "CC[C@]1(O)C[C@H]2CN(CCc3c([nH]c4ccccc34)[C@@](C(=O)OC)(c3cc4c(cc3OC)N(C=O)[C@H]3[C@@](O)(C(=O)OC)[C@H](OC(C)=O)[C@]5(CC)C=CCN6CC[C@]43[C@@H]65)C2)C1", "Potency": "inactive"}
{"smiles": "CCC(C)(C)OC", "Potency": "inactive"}
{"smiles": "CC=C(Cl)Cl", "Potency": "inactive"}
{"smiles": "CC(CN(C)C)C(C)(O)Cc1ccc(Cl)cc1", "note": "(stereo not given)", "Potency": "inactive"}
{"smiles": "O=C(Cn1ccnc1[N+](=O)[O-])NCCO", "Potency": "inactive"}
{"smiles": "CCC(C)COC(=O)CC(C)C", "note": "(stereo not given)", "Potency": "inactive"}
{"smiles": "C/C=C/C=C/C=O", "Potency": "inactive"}
{"smiles": "Oc1c(I)cc(I)c2cccnc12", "Potency": "18.8 µM (active)"}
{"smiles": "O=C(CCCN1CC=C(n2c(=O)[nH]c3ccccc32)CC1)c1ccc(F)cc1", "Potency": "inactive"}
{"smiles": "Cc1ccccc1S", "Potency": "inactive"}
{"smiles": "O=C1c2ccccc2C(=O)C1c1nc2ccccc2c(Br)c1O", "Potency": "inactive"}
{"smiles": "C=C(C)C(=O)OCCCCCCCCCCCCC", "Potency": "inactive"}
{"smiles": "N#CCc1ccc(Cl)cc1Cl", "Potency": "inactive"}
{"smiles": "CN1CCCN=C1COC(=O)C(O)(c1ccccc1)C1CCCCC1", "note": "(stereo not given)", "Potency": "inactive"}
{"smiles": "C=CC(C)(CCC=C(C)C)OC(=O)CC(C)C", "note": "(stereo not given)", "Potency": "inactive"}
{"smiles": "c1ccc2c(c1)CCc1ccccc1N2", "Potency": "inactive"}
{"smiles": "O=c1[nH]ncc2ccccc12", "Potency": "inactive"}
{"smiles": "CCCCCC#CC(=O)OC", "Potency": "inactive"}
{"smiles": "CC(C)=CCC/C(C)=C/CC/C(C)=C/CCC(=O)OC/C=C(\\C)CCC=C(C)C", "Potency": "inactive"}
{"smiles": "CCCCCCCCCI", "Potency": "inactive"}
{"smiles": "CC(C)(C)C(=O)C(=O)O", "Potency": "inactive"}
{"smiles": "COC(=O)CCS", "Potency": "inactive"}
{"smiles": "Cc1ccccc1N=C(N)Nc1ccccc1C", "Potency": "inactive"}
{"smiles": "Cc1ccc(CO)cc1", "Potency": "inactive"}
{"smiles": "CC(CCC(=O)O)C(=O)O", "note": "(stereo not given)", "Potency": "inactive"}
{"smiles": "CC1=Nc2ccc3ccccc3c2C1(C)C", "Potency": "inactive"}
{"smiles": "c1ccc(C[n+]2cccc3ccccc32)cc1", "Potency": "inactive"}
{"smiles": "Cc1cc(C)cc(N)c1", "Potency": "inactive"}
{"smiles": "FC(F)(F)c1ccccc1Cl", "Potency": "inactive"}
{"smiles": "CCOC(=O)C1=C(C)NC(C)=C(C(=O)OC)C1c1cccc(Cl)c1Cl", "note": "(stereo not given)", "Potency": "inactive"}
{"smiles": "CN1C(C(=O)Nc2ccccn2)=C(O)c2sccc2S1(=O)=O", "Potency": "inactive"}
{"smiles": "CCOC(=O)/C=C/C(=O)OCC", "Potency": "inactive"}
{"smiles": "O=[N+]([O-])c1ccc(O/N=C/c2cc(Br)c(O)c(Br)c2)c([N+](=O)[O-])c1", "Potency": "19.4 µM (active)"}
{"smiles": "CCOC(=O)c1ccc(OCCN2C[C@H](O)[C@@H](O)[C@H](O)[C@H]2CO)cc1", "Potency": "inactive"}
{"smiles": "CCCCCCCCCCC(=O)O", "Potency": "inactive"}
{"smiles": "CCCCC(CC)CN", "note": "(stereo not given)", "Potency": "inactive"}
{"smiles": "Brc1cc2ccccc2c2ccccc12", "Potency": "inactive"}
{"smiles": "CCN(CC)CCNC(=O)COc1ccc(OC)cc1", "Potency": "inactive"}
